According to the supplement of paper PMC6555819:

The sequences below were run on VDR:RXRa (NR concentration 270 nM, RXRa partner concentration 90 nM) (assay: PBM binding z-score (relative to random genomic background probes); higher = stronger binding; sequences stand for … in GC…GCGATTGACAGCGTAGAATGAAGG).
Description: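 Protein-binding microarray (Agilent 4x180K custom design, double-stranded 60-nt probes: 5' GC cap, 34-nt variable region, 24-nt constant primer region; full probe sequence given). Purified or IVT nuclear receptor:RXRα heterodimers (3:1 NR:RXRα, mostly 270:90 nM) or homodimers were incubated for 1 h in PBS with 2% milk and no ligand, then detected with Alexa488 antibodies. Fluorescence from o1-orientation probes (~5 replicates averaged) was converted to z-scores against 500 random hg19 background probes. Variable regions are seed direct-repeat (DR0–DR5) sites, all their single-nucleotide variants and half-site ablations.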

Row | Sequence | PBM binding z-score
1 | CGACCTAGGTCACCAGGACAGTGAAGAGGTTGGA | 2.68
2 | CTATGTAGGTTAAGCGGGTCATTCAGTTTGAAAG | 5.74
3 | CAAACTAGGTCAAAGGTCAAGGTCGAGCCAACCA | 6.86
4 | AGTCAAAGTTCACGAGGTAACGTAAGATTCAGCT | 4.94
5 | ATATGTAGGTTATCGGGTCATTCATTTTGCGCAT | 3.52
6 | TCGAGTAGGTTACGGGGGCATTCACGGATGAAGA | 3.95
7 | ACTAGCAGGTCAAGGGTCACTCAAGATTAGTCCG | 5.4
8 | CCTTACGGGTCACTGACAGCTTATAGCATTTGGA | 3.11
9 | TAGCCTAGCTCATTCAGGGGCCAGTATAGAAAGC | -0.541
10 | CGAACTAGGTCATCGAGGACAGTGAATACATTGA | 6.12
11 | AAATGTAGGTTAGGGTCATTCAGAAAGTAGGGAA | 4.55
12 | AGTCAAAGTTCACTAGGCAACGTAAGATTCAGCT | 3.13
13 | GCTCGGAGGACAAGGTCAGGGCTTTGTCCGTAGA | 1.64
14 | TTACCAAGGTGAAAGGTCGTTGAGGCACGCCTTG | 3.55
15 | GACACAGGGTCAGCTAGAGGCCAGAGTATGGAAA | 3.19
16 | TAGCCTAGGTCATGGGCCAGTTTACCACGCGAAC | 2.61
17 | CCTACTGGGCCAAGGTCATTGAGCAGTCAAAGCA | 3.07
18 | TCTCGGAGGACACGAAGGTCAGCGCTTTCCAGAG | 2.35
19 | TAGCCTAGGTCATTGTGCCAGTATAGTACGCATC | 2.33
20 | CGAACTAGGTCAAAGGACGGTGAAAGGCGACGTA | 1.12

Row | Sequence | PBM binding z-score
21 | CTAGGTAGGTTAAGGGGGTCATTCAGTTTGAAAG | 7.24
22 | CGAAATAGGTCAAAGGACAGTGAAAGGCGACGTA | 2.5
23 | TCTTGTTGATCAAAGGTTAAGAAAGCCGAAGCCT | 1.56
24 | TCTAGCTGGTCAAAGGTCACACACTCGAAATGCG | 5.36
25 | ATATGTAGGTTAGGGTCATTCCGAAAGTAGGGAA | 4.54
26 | TCGAGTAGGGTACGGGGGCATTCAGGGATGAAGA | 3.64
27 | CCTAGTTGGTCAAGGTCCCACACGCTATAGGTAC | 0.398
28 | CCTACAGGGCCAAAGGTCATTGATTCCAATGCTC | 5.03
29 | CGTCGGAGGACAGAAGGTCAGAGCTGTCCGCTTT | 0.797
30 | AAAATGAGGTTAAGATCAGGGAAACAGAATACAT | 1.35
31 | CCCACTGGGCCATTCAGAGGTCATTGATCATATG | 4.02
32 | TCTGCTAGGTCAGTTGGGCAGCTAACGAGCTGCC | -0.0977
33 | TAGCCTAGGTCAGATCGGGCGAGTATACGCTATA | 0.506
34 | TCTCGGAGGACACGAAAGGTGAGAGCTCGACATC | 0.263
35 | CGTCAAAGTTAAAGGTAACGTAACAGAAAGCAGC | 0.291
36 | CTATGTAGGTTAAGGGGGTCGTTCAGTTTGAAAG | 6.43
37 | CCTTCTGGGCCATTCAGAGGTCATTGATCATATG | 4.01
38 | CCTAGTTGGTCAAGCTCACACACGCTATAGGTAC | 0.609
39 | ATCGAAATGTCGTGAGGTGAGTATACAGAAAGGC | -0.0568
40 | CCGAGTAGGTTACGAGGGGGTATTCAGTGCGAAT | 2.95
